PubChem BioAssay (NCATS)
Inconclusive results are not listed. Where a call stands in place of a potency, no number is given. Active and inactive are the calls of the source. Calls follow the shape of the dose curve; as a rule, active = well fitted cell-killing curve with a large enough effect; inconclusive = small, poorly fitted or top-dose-only effect, or effect the other way; inactive = no such curve, though single readings can be large or run the other way.

experiment: Quantitative highthroughput screen to assess conditional lethalithy of SEM cells grown in RPMI1640 with dialyzed fetal bovine serum (RPMI+ds) (AID 1963884); conditions: SEM B-ALL cells, RPMI+dialyzed FBS, CellTiter-Glo viability, 48 h; series mostly up to 45.8 µM; also: nearly all actives have a fitted effect of over 35% in size
From the text: Assay Provider: Jason Cantor Ph.D.
Department of Biochemistry
University of Wisconsin-Madison, Madison, WI, USA
Chemical screening studies have identified drug sensitivities across hundreds of cancer cell lines but most putative therapeutics fail to translate. Discovery and development of drug candidates in models that more accurately reflect nutrient levels in human blood is a major challenge. Here we performed high-throughput screens in conventional versus Human Plasma-Like Medium (HPLM) to identify compounds that were "missed" when screening using the artificial culture condition. Sets of conditional anticancer compounds spanned phases of clinical development and included non-oncology drugs were assessed. […] We also traced conditional phenotypes for several chemotherapeutics to availability of HPLM-specific metabolites and confirmed others for compounds whose reported targets are encoded by nonessential genes. Our findings establish generalizable strategies for exploiting conditional lethality in HPLM to reveal therapeutic candidates and mechanisms of action in cancer cells.
Described herein are the results of each viability screens against three cell lines: NOMO1 (an acute myeloid leukemia cell line); P12-Ichikawa (a T-cell acute lymphoblastic leukemia); and SEM (a B-cell ALL). Each assay was screened using 3 different cell culture media: homemade human plasma-Like medium with 10% dialyzed fetal bovine serum (HPLM+ds); RPMI1640 with 10% untreated FBS and 5mM glucose (RPMI+s); and RPMI1640 with 10% dialyzed fetal bovine serum and 5 mM glucose (RPMI+ds).
PROTOCOL TABLE (as described by Inglese J, Shamu CE and Guy RK. 2007)
SEQUENCE No. (e.g., 1, 2, 3, etc.); […] (e.g., Cells, Incubation, Reagent, etc.); VALUE and DESCRIPTION.
1; Cells; 5 uL; white, solid bottom 1536-well Greiner assay plate.
2; Compounds; 23 nL; Kalypsis pin tool (Wako USA) equipped with a 1536-well pin head to transfer to the assay plates.
3; Incubation; 48 hours; 37C incubation.
4; Reagent; 3 uL; CellTiter Glo (Promega).
5; Incubation; 5 min, room temperature
6; Detection; Luminescence, Viewlux PerkinElmer.
NOTES (numbers refer to Sequence numbers above)
1. Briefly, 5 ul of cell reagent was dispensed using a Multidrop Combi Dispenser. The NOMO1 and SEM cells were plated at 500 cells/well and the P12-Ichikawa line at 1000 cells/well.
2. After seeding the cells, 23 nL of MIPE 4.1 library compounds (in DMSO) were added to each plate using a Kalypsys 1536 Pintool dispenser. Bortezomib at final concentration of […] and DMSO were added to each plate as positive and negative controls respectively. For each screen, MIPE 4.1 compounds were added over an eleven-point concentration range […] in 3-fold dilutions.
3. Each plate was covered with a stainless steel gasketed lid to prevent evaporation and incubated for 48 hour at 37C, 95% relative humidity, and 5% CO2.
4-5. Three microliter CellTilter-GloTM luminescent substrate mix (Promega) reagent was added to the assay plate and incubated at room temperature for 5 min.
6. The luminescence signal was measured using a ViewLux (PerkinElmer) multiplate reader with a 2 second exposure time per plate. Data for each compound were normalized as percent viability such that measurements for DMSO and the empty well controls in each plate were defined as 100% and 0%, respectively.
Potency is read from the fitted curve at half-maximal effect.

SMILES | Potency
O=C1CCC[C@@H]2[C@H]3CCCN4CCC[C@@H](CN12)[C@@H]34 | inactive
CC(C)N(CCNC(=O)CN1CCCC1=O)C(C)C | inactive
O=S(=O)(F)Cc1ccccc1 | inactive
CC=C(C)C(=O)O[C@H]1C(C)=C2[C@@H]3OC(=O)[C@@](C)(O)[C@@]3(O)[C@@H](OC(=O)CCC)C[C@](C)(OC(C)=O)[C@@H]2[C@@H]1OC(=O)CCCCCCC | 33.2 nM (active)
COC1=C[C@@H]2[C@@H]3Cc4ccc(OC)c(O)c4[C@]2(CCN3C)CC1=O | inactive
C[C@@H]1CC[C@H]2[C@@H](C)C(=O)O[C@@H]3O[C@@]4(C)CC[C@H]1[C@]32OO4 | inactive
N[C@@H](Cc1ccc(N(CCCl)CCCl)cc1)C(=O)O | 2960 nM (active)
O=C(Oc1ccc([N+](=O)[O-])cc1)N1CCN(Cc2cccc(Oc3ccccc3)c2)CC1 | inactive
CC[C@H]1C=CC=CC[C@@H](C)[C@H](O)[C@@](C)(O)C(=O)[C@@H](C)[C@H](O)[C@@H](C)C(=O)[C@@H](C)[C@H](O)[C@@H](C)C=CC(=O)O[C@@H]2[C@@H](C)[C@H](CC1)O[C@]1(CC[C@H](C)[C@H](C[C@@H](C)O)O1)[C@H]2C | 4690 nM (active)
CCOC(=O)c1c(C(C#N)=CN)c2ccc(Cl)c(Cl)c2n1C | inactive
C[C@@H]1[C@@H](C(=O)C[C@H]2O[C@@H]3O[C@]4(C)CC[C@@H]5[C@H](C)CC[C@@H]([C@H]2C)[C@@]35OO4)O[C@@H]2O[C@]3(C)CC[C@H]4[C@H](C)CC[C@@H]1[C@@]24OO3 | 23500 nM (active)
Cc1nc(-c2ccc(-c3ccc(C(=O)N4CCc5cc6c(cc54)C4(CCN(C)CC4)CO6)cc3)c(C)c2)no1 | inactive
Cc1cc(SCc2sc(-c3ccc(C(F)(F)F)c(F)c3)nc2C)ccc1OCC(=O)O | inactive
C[C@@H]1[C@@H](CC(C[C@H]2O[C@@H]3O[C@]4(C)CC[C@@H]5[C@H](C)CC[C@@H]([C@H]2C)[C@@]35OO4)C[S+](=O)([O-])c2ccc(COC(=O)N(C)C)cc2)O[C@@H]2O[C@]3(C)CC[C@H]4[C@H](C)CC[C@@H]1[C@@]24OO3 (stereo not given in full) | 418 nM (active)
O=C1C=CC[C@@H]2[C@H]3CCCN4CCC[C@@H](CN12)[C@@H]34 | inactive
CCOc1ccccc1-n1c(C(C)N2CCN(C(=O)COc3ccc(Cl)cc3)CC2)nc2ccccc2c1=O (stereo not given) | 588 nM (active)
COC1(CS(=O)c2ccccc2)CCN(CCc2c[nH]c3ccc(F)cc23)CC1 (stereo not given) | inactive
CC(C)(O)C(=O)Nc1ccc([N+](=O)[O-])c(C(F)(F)F)c1 | inactive
C#CC1(O)CCC2C3CCC4=CC(=O)CCC4(C)C3CCC21C (stereo not given) | inactive
CC(C)(C)c1cc(C=C(C#N)C#N)cc(Br)c1O | inactive

SMILES | Potency
CN(C)[C@@H]1C(=O)C(C(N)=O)=C(O)[C@@]2(O)C(=O)C3=C(O)c4c(O)cccc4[C@@](C)(O)[C@H]3C[C@@H]12 | inactive
CC(=O)OCC1=C(C(=O)O)N2C(=O)[C@@H](N)[C@@H]2SC1 | inactive
C[C@]12CC[C@@H]3[C@@H](CCC4=CC(=O)CC[C@@H]43)[C@@H]1CC[C@@H]2OC(=O)CCc1ccccc1 | inactive
COc1cccc2c1[C@]13CCN(CC4CC4)[C@H](C2)[C@]1(OC)CCC(=O)C3 | inactive
COc1cc(C(=O)N2CC[C@@H](O)[C@@H](N)C2)cc2nc(-c3cc4ccccc4n3CC3CC3)n(C)c12 | 831 nM (active)
C1=C2CCCN[C@H]2[C@@H]2C[C@H]1[C@@H]1CCCCN1C2 | inactive
COC(=O)[C@@H](N)CCCN=C(N)N[N+](=O)[O-] | inactive
C[C@@H]1[C@H](O)[C@@H](C)C=CC=CCCC=CC=CC=CC=C[C@H](O[C@H]2O[C@@H](C)[C@H](O)[C@@H](N)[C@@H]2O)CC2O[C@](O)(C[C@@H](O)[C@H](O)CC[C@@H](O)C[C@@H](O)C[C@@H](O)CC(=O)O[C@H]1C)C[C@H](O)[C@H]2C(=O)O | inactive
CN1C(=O)COc2c(C(=O)NC3CN4CCC3CC4)cc(Cl)cc21 (stereo not given) | inactive
C[C@]12CC[C@H]3[C@@H](CC[C@@]45O[C@H]4C(O)=C(C#N)C[C@]35C)[C@H]1CC[C@H]2O | 16600 nM (active)
C[C@@H]1CC[C@@]2(OC1)O[C@H]1C[C@H]3[C@@H]4CC=C5C[C@@H](O[C@@H]6O[C@H](CO)[C@@H](O[C@@H]7O[C@@H](C)[C@H](O)[C@@H](O)[C@@H]7O)[C@H](O)[C@@H]6O[C@@H]6O[C@@H](C)[C@H](O)[C@@H](O)[C@@H]6O)CC[C@]5(C)[C@@H]4CC[C@]3(C)[C@@H]1[C@H]2C | 14800 nM (active)
C[C@]12CCC(=O)C=C1CC[C@@H]1[C@H]3CC[C@](C)(O)[C@@]3(C)CC[C@@H]12 | inactive
CNC(=O)c1ccc(N2C(=S)N(c3ccc(C#N)c(C(F)(F)F)c3)C(=O)C23CCC3)cc1F | inactive
CC(=CCCC1=CCC(C2=CC(=O)OC2O)OC1O)CCC1=C(C)CCCC1(C)C (stereo not given) | inactive
COc1ccc2c(c1OC)CN1CCc3cc4c(cc3C1C2)OCO4 (stereo not given) | 469 nM (active)
C=CCON=C(C[C@H]1O[C@@H]2O[C@]3(C)CC[C@@H]4[C@H](C)CC[C@@H]([C@H]1C)[C@@]24OO3)[C@H]1O[C@@H]2O[C@]3(C)CC[C@H]4[C@H](C)CC[C@@H]([C@@H]1C)[C@@]24OO3 | 935 nM (active)
C[C@]12COC(=O)C[C@@H]1CC[C@@H]1[C@H]2CC[C@@]2(C)[C@H]1CC[C@]2(C)O | inactive
Cc1cccc(C)c1NC(=O)CN1CCCC1=O | inactive
C[C@@H]1O[C@@H](O[C@@H]2C=C3CC[C@@H]4[C@@H](CC[C@]5(C)[C@H](c6ccc(=O)oc6)CC[C@@]45O)[C@@]3(C)CC2)[C@H](O)[C@H](O)[C@H]1O | 37.2 nM (active)
CN[C@@H]1Cc2cccc3[nH]c(=O)n(c23)C1 | inactive
